From the supplement of paper PMC6555819

What follows are sequences tested on PPARg homodimer (NR concentration 180 nM) (assay: PBM binding z-score (relative to random genomic background probes); higher = stronger binding; sequences stand for … in GC…GCGATTGACAGCGTAGAATGAAGG).
Method in brief: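 Binding z-scores take random background probes as their reference. They come from custom Agilent 4×180K protein-binding microarrays incubated 1 h with ligand-free nuclear receptor dimers, with antibodies against each partner (one per run) detecting binding. Scanned fluorescence was regression-normalized.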
TCTTGTAGATCAAACAGGTTAAGAAAGCCTGAGT showed a PBM binding z-score of -0.369.
GCTAGTTGGTCAGTATAAGGTCACACACCGGTCG gave a PBM binding z-score of 4.01.
In the case of ATCTCTAGGTAACAAGTTCAGAGAAAGAGAGGAC, the PBM binding z-score is reported as 0.923.
With TCTATTAGTTGTAGGGCAACCGACGAGTCCGTTT the PBM binding z-score was 0.517.
AGAATGAAGTTATACGTAGATCAGGGAAGAAAGT was tested, and the PBM binding z-score was -0.353.
In the case of TAGCCTAGGTCATTAGGCCAGTATAGTACGCATC, the PBM binding z-score is reported as 1.19.
In the case of CCTTACGGGTCTCGAGGTTATAGCACGACGAGCG, the PBM binding z-score is reported as 0.167.
For ATACCAAGGTGATCGTAAGGTCGTTGATACTAAC, the PBM binding z-score was 0.753.
Work on TTACCAAGGTGCAAGGTCGTTGATGCACGCCTTG yielded a PBM binding z-score of 0.87.
For TCTTATAGGTAAACAGGTGAAAGTCCGTAAGTTA, the PBM binding z-score was 1.19.
ATACCAAGGTGATCGTGAGGTCCTTGATACTAAC was tested, and the PBM binding z-score was -0.043.
Work on TCATATAGGTAAAGGTGATAGTCGAACGATATGA yielded a PBM binding z-score of 0.694.
Sequence AGACAAAGTTCACTAGGTAACGTAAGATTCAGCT has a PBM binding z-score of 1.94.
In the case of GATGCTAGGTCAGGTTGGTCAGCTAACGGGTACG, the PBM binding z-score is reported as 1.67.
CCTTACTGGTCACGAGGTTATAGCACGACGAGCG showed a PBM binding z-score of 1.78.
Sequence TCTTGTAGATCAGCAAGTTAAGAAAGCTGGCCAA has a PBM binding z-score of -0.907.
TCATATAGGGAAATGCTAGGTGAAAGTCCGATCT gave a PBM binding z-score of 0.712.
GCAAATAGGTAATACAAGGTGAAAGTCCGATTGT showed a PBM binding z-score of 0.192.
GCTTACGGGTCAACGGTTATAGCATGAATAGAAT showed a PBM binding z-score of 1.62.
Work on GCGACTGGGGCATCAGCAGATTACCATAACTTAA yielded a PBM binding z-score of -0.0673.
Sequence GCGACTGCGGCAAAGCAGGTTACCATAAGGTTGG has a PBM binding z-score of -0.726.
With GCGACTGGGGCATTAGCAGGTTACCATAACTTAA the PBM binding z-score was 0.463.
